These results are taken from publication PMC5540273 (PLoS ONE, 2017).

Values joined by “and” are separate entries in the source; they are usually repeats but may differ in a detail not shown here. Equal entries are not always repeated. Where two headings read alike, the source gives them in different places.

For one experiment, the system named is CSF1R-autoinhibited. The settings on record: concentration: 1 μM, replicates: in singlicate, n = 1.
In the next experiment the test system is CSF1R. Conditions: concentration: 1 μM, replicates: in singlicate, n = 1.
A further experiment deals with CSK. Conditions: concentration: 1 μM, replicates: in singlicate; n = 1.
The next experiment concerns CSNK1A1L. Conditions: concentration: 1 μM, replicates: in singlicate, n = 1.
The subject of a further experiment is CSNK1A1. The settings on record: concentration: 1 μM, replicates: in singlicate; n = 1.
The subject of the next experiment is CSNK1D. The settings on record: concentration: 1 μM, replicates: in singlicate, n = 1.
A further experiment has as its system CSNK1E. The settings on record: concentration: 1 μM, replicates: in singlicate, n = 1.
In the next experiment the test system is CSNK1G1. Conditions: concentration: 1 μM, replicates: in singlicate, n = 1.
The next experiment has as its system CSNK1G2. The settings on record: concentration: 1 μM, replicates: in singlicate; n = 1.
The test system of the next experiment is CSNK1G3. The settings on record: concentration: 1 μM, replicates: in singlicate, n = 1.
The subject of another experiment is CSNK2A1. The settings on record: concentration: 1 μM, replicates: in singlicate, n = 1.
A further experiment deals with CSNK2A2. Conditions: concentration: 1 μM, replicates: in singlicate, n = 1.
A further experiment relates to T1, CTK.
T1 construct: gene MATK
Conditions: concentration: 1 μM, replicates: in singlicate, n = 1.

Another experiment relates to DAPK1. Conditions: concentration: 1 μM, replicates: in singlicate, n = 1.
For the next experiment, the system named is DAPK2. Conditions: concentration: 1 μM, replicates: in singlicate, n = 1.
For a further experiment, the system named is DAPK3. Conditions: concentration: 1 μM, replicates: in singlicate; n = 1.
A further experiment has as its system T2, DCAMKL1.
T2 construct: gene DCLK1
Conditions: concentration: 1 μM, replicates: in singlicate, n = 1.

The next experiment relates to T3, DCAMKL2.
T3 construct: gene DCLK2
The settings on record: concentration: 1 μM, replicates: in singlicate; n = 1.

A further experiment deals with T4, DCAMKL3.
T4 construct: gene DCLK3
The settings on record: concentration: 1 μM, replicates: in singlicate, n = 1.

A further experiment has as its system DDR1. The settings on record: concentration: 1 μM, replicates: in singlicate, n = 1.
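Note: KINOMEscan kinase panel screen.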

Take `O=C(CCO)NCCn1ccc2ncnc(Nc3ccc(Oc4cccc(C(F)(F)F)c4)c(Cl)c3)c21`: the “%Inh” value in the experiment with CSF1R-autoinhibited is recorded as 0%; in the experiment with CSF1R it was 0%; in the experiment with CSK, 3%; with CSNK1A1L, 0%; in the experiment on CSNK1A1, 0%; in the experiment on CSNK1D it was 0%. Besides, the “%Inh” value in the experiment with CSNK1E, in the experiment with CSNK1G1, with CSNK1G2, with CSNK1G3, in the experiment with CSNK2A1 and in the experiment with CSNK2A2 was 0% each time. The “%Inh” value is 0% in the experiment on CTK; 11% in the experiment with DAPK1; 0% with DAPK2; 0% in the experiment with DAPK3; 39% in the experiment on DCAMKL1; 0% in the experiment on DCAMKL2. Also, the “%Inh” value with DCAMKL3 and in the experiment on DDR1 was 0% in each case.

Turning to `Cl.c1ccc(Cn2ccc3cc(Nc4ncnc5ccccc45)ccc32)cc1` [GW275568], the “%Inh” value in the experiment with CSF1R-autoinhibited amounted to 0%; in the experiment with CSF1R, 55%; in the experiment on CSK it was 20%; in the experiment on CSNK1A1L, 0%; in the experiment with CSNK1A1, 0%; in the experiment on CSNK1D, 26%. Further, the “%Inh” value turned out to be 55% with CSNK1E; 15% in the experiment on CSNK1G1; 0% with CSNK1G2; 22% in the experiment with CSNK1G3; 4% in the experiment with CSNK2A1; 19% in the experiment on CSNK2A2. For the same compound, the “%Inh” value in the experiment on CTK was found to be 0%; with DAPK1, 21%; in the experiment with DAPK2, 7%; with DAPK3, 30%; with DCAMKL1, 22%; in the experiment with DCAMKL2 it was 10%. Further, the results for the “%Inh” value with DCAMKL3 and in the experiment with DDR1 were 2% and 8%, respectively.

As to `CN1c2ccc(-c3ccc(C(=O)NCCO)cc3)cc2-c2[nH]ncc2S1(=O)=O`, the “%Inh” value in the experiment with CSF1R-autoinhibited is 25%; in the experiment with CSF1R, 0%; in the experiment on CSK, 9%; with CSNK1A1L, 7%; in the experiment with CSNK1A1 it was 4%; with CSNK1D, 5%. Also, the “%Inh” value in the experiment with CSNK1E is listed as 3%; in the experiment with CSNK1G1, 0%; in the experiment with CSNK1G2, 0%; in the experiment with CSNK1G3, 6%; in the experiment with CSNK2A1 it was 25%; in the experiment on CSNK2A2 it was 47%. Also, the “%Inh” value worked out at 0% with CTK; 32% with DAPK1; 36% in the experiment with DAPK2; 31% in the experiment with DAPK3; 26% with DCAMKL1; 12% with DCAMKL2. The “%Inh” value in the experiment with DCAMKL3 was determined as 2%; in the experiment with DDR1 it was 0%.

With `CSc1ccc(NC2=C(c3ccccc3Cl)C(=O)NC2=O)cc1` [SB-342411], the “%Inh” value with CSF1R-autoinhibited is given as 0%; in the experiment on CSF1R, 7%; in the experiment with CSK, 7%; in the experiment on CSNK1A1L, 0%; in the experiment on CSNK1A1, 0%; in the experiment on CSNK1D, 2%. The “%Inh” value is 19% in the experiment with CSNK1E; 16% in the experiment on CSNK1G1; 0% in the experiment on CSNK1G2; 0% with CSNK1G3; 2% in the experiment on CSNK2A1; 10% with CSNK2A2. Also, the “%Inh” value in the experiment with CTK is reported as 0%; in the experiment on DAPK1, 30%; with DAPK2 it was 16%; in the experiment on DAPK3 it was 11%; in the experiment with DCAMKL1, 2%; in the experiment on DCAMKL2 it was 0%. Also, the “%Inh” value is listed as 43% in the experiment on DCAMKL3 and 10% with DDR1.

`COc1ccc(-c2nc3n(c2-c2ccncc2)CCC3)cc1` [SKF-104493]: the “%Inh” value in the experiment with CSF1R-autoinhibited (1 µM) was 6% and 9%; in the experiment on CSF1R (1 µM), 23% and 2%; in the experiment with CSK it was 0%; with CSNK1A1L (1 µM), 12% and 0%; in the experiment on CSNK1A1 it was 0%; in the experiment on CSNK1D (1 µM), 40% and 18%. The “%Inh” value with CSNK1E (1 µM) is 22% and 7%; in the experiment with CSNK1G1 (1 µM), 0% and 13%; in the experiment with CSNK1G2, 0%; in the experiment on CSNK1G3 (1 µM) it was 6% and 14%; in the experiment on CSNK2A1 (1 µM), 0% and 2%; in the experiment on CSNK2A2 (1 µM) it was 13% and 15%. For the same compound, the “%Inh” value with CTK (1 µM) was 25% and 0%; with DAPK1 (1 µM) it was 82% and 21%; in the experiment on DAPK2 (1 µM), 0% and 6%; with DAPK3 it was 0%; in the experiment on DCAMKL1 (1 µM) it was 21% and 0%; with DCAMKL2 it was 0%. The “%Inh” value with DCAMKL3 (1 µM) was 0% and 18%; in the experiment with DDR1 (1 µM), 33% and 67%.

On to `COc1ccc(NC(=O)c2ccc(-c3cc(-c4nnc(C)o4)ccc3C)cc2)cc1` [GW595885], for which the “%Inh” value in the experiment with CSF1R-autoinhibited was 7%; with CSF1R, 14%; in the experiment with CSK, 0%; with CSNK1A1L, 5%; in the experiment with CSNK1A1 it was 0%; in the experiment on CSNK1D, 0%. Also, the “%Inh” value was found to be 0% in the experiment with CSNK1E; 0% in the experiment with CSNK1G1; 0% in the experiment with CSNK1G2; 14% with CSNK1G3; 0% with CSNK2A1; 11% in the experiment on CSNK2A2. Moreover, the “%Inh” value is given as 0% with CTK; 0% in the experiment with DAPK1; 0% in the experiment on DAPK2; 13% with DAPK3; 8% with DCAMKL1; 0% in the experiment with DCAMKL2. The “%Inh” value in the experiment with DCAMKL3 is listed as 2%; in the experiment on DDR1, 13%.

Consider `Cl.Cn1ccc(-c2cccc(Nc3ccnc4cc(-c5nccs5)ccc34)c2)n1` [GW525701], for which the “%Inh” value in the experiment with CSF1R-autoinhibited turned out to be 29%; in the experiment with CSF1R, 0%; with CSK, 0%; with CSNK1A1L, 5%; in the experiment on CSNK1A1, 0%; with CSNK1D, 12%. For the same compound, the “%Inh” value with CSNK1E is listed as 21%; in the experiment with CSNK1G1 it was 5%; in the experiment with CSNK1G2, 0%; with CSNK1G3, 0%; in the experiment on CSNK2A1, 0%; in the experiment on CSNK2A2, 0%. The “%Inh” value is 0% in the experiment with CTK; 17% in the experiment with DAPK1; 0% in the experiment on DAPK2; 2% with DAPK3; 13% in the experiment on DCAMKL1; 0% with DCAMKL2. The figures for the “%Inh” value with DCAMKL3 and in the experiment on DDR1 were 26% and 52%, respectively.

Regarding `Cl.c1ccc(Cn2ncc3cc(Nc4ncnc5ccccc45)ccc32)cc1` [GW273749], the “%Inh” value in the experiment on CSF1R-autoinhibited is listed as 0%; in the experiment with CSF1R it was 22%; in the experiment on CSK, 38%; in the experiment with CSNK1A1L, 12%; in the experiment on CSNK1A1, 0%; with CSNK1D, 15%. In addition, the “%Inh” value was 42% in the experiment on CSNK1E; 12% in the experiment on CSNK1G1; 0% with CSNK1G2; 30% in the experiment on CSNK1G3; 4% in the experiment on CSNK2A1; 13% in the experiment with CSNK2A2. The “%Inh” value in the experiment with CTK worked out at 0%; with DAPK1, 5%; with DAPK2, 0%; with DAPK3, 4%; with DCAMKL1 it was 9%; in the experiment with DCAMKL2, 0%. Besides, the “%Inh” value stood at 0% in the experiment on DCAMKL3 and 3% in the experiment with DDR1.

Turning to `COc1ccc(-c2oc3ncnc(N)c3c2-c2ccc(OC)cc2)cc1` [SB-589132], the “%Inh” value was determined as 70% in the experiment with CSF1R-autoinhibited; 61% in the experiment on CSF1R; 0% in the experiment with CSK; 12% in the experiment with CSNK1A1L; 0% in the experiment on CSNK1A1; 11% in the experiment with CSNK1D. In addition, the “%Inh” value with CSNK1E worked out at 43%; in the experiment with CSNK1G1, 0%; in the experiment with CSNK1G2 it was 0%; in the experiment with CSNK1G3, 12%; in the experiment with CSNK2A1 it was 30%; in the experiment with CSNK2A2 it was 40%. The “%Inh” value with CTK is 0%; in the experiment on DAPK1, 0%; in the experiment on DAPK2 it was 0%; in the experiment on DAPK3, 37%; with DCAMKL1, 14%; with DCAMKL2 it was 7%. Also, the figures for the “%Inh” value in the experiment on DCAMKL3 and with DDR1 were 36% and 94.6%, respectively.

Regarding `CC(C)N1CCC(n2cnc(-c3ccc(F)cc3)c2-c2ccnc(N)n2)CC1` [SB-223132], the “%Inh” value in the experiment on CSF1R-autoinhibited is recorded as 0%; with CSF1R, 0%; in the experiment with CSK, 0%; in the experiment with CSNK1A1L, 31%; in the experiment with CSNK1A1 it was 93.1%; with CSNK1D, 96.4%. For the same compound, the “%Inh” value in the experiment with CSNK1E is 98.8%; in the experiment on CSNK1G1, 2%; in the experiment on CSNK1G2, 3%; in the experiment on CSNK1G3, 6%; with CSNK2A1, 0%; in the experiment with CSNK2A2, 0%. Moreover, the “%Inh” value in the experiment with CTK was found to be 0%; with DAPK1, 26%; with DAPK2 it was 0%; with DAPK3, 17%; in the experiment with DCAMKL1, 22%; in the experiment with DCAMKL2, 4%. The “%Inh” value is recorded as 20% with DCAMKL3 and 46% in the experiment with DDR1.
